# According to the supplement of paper PMC12632987:
# Whole data set: some 1,800 sequences, median “median log2 fold change of GCK-ALFA target abundance (FLAG IP / Myc IP barcode read proportion)” near 0.14, cut for the lowest 2% near -0.84. Shown is part of a subset that was picked to be rich in the lowest values.
# B1: traf2_out_13_95_1086 (protein)
# chain: SKEVNEKIMEIADEMMEQILATLDALAKQVAGDPELAAAVAEARRLAETRGVNEAIHKLRELAKANPEHAELLNAAIAEIEAIKKEASKKISELLKEEEE
# B2: traf2_out_6_3_2525 (protein)
# chain: SSESLRKDARKVLENMGITTAEQLLTLVTAEVNAVKKVASRPDFDRADVAGLRSVLALTRAMVEVAYEELPSVTEADKAEALALIADAEALVEAKAKELE
# B3: traf2_out_3_89_2280 (protein)
# chain: SMEEEEKIKEARENIETWIRGLRKSTRRVAEEMRKEGASLETIKGLIDSSATALLEAFKISLKDKGFDEETIEELVEEAKEELEKIREELKEEAEKAYEE
# B4: traf2_out_13_95_1104 (protein)
# chain: SAETAEKIMKIADEMLDKVEKILEELLKIAKEKGKLEEEIKEALHLARYQSINEAIHKLKELAKKYPEFKEELEAAIKEIEALKKEAGRKVAEILKEEKK
# B5: traf2_out_13_95_1091 (protein)
# chain: SKEVAEKINKIADEMLDKSLALLEKLLKIAEEKGKAVEEIKEAIDLAEYRSINEAIHKLEELAKKYPEFKEELEATIKEIRAIKREAGRKVAEILKEEKE
# B6: traf2_out_13_95_1106 (protein)
# chain: SAETAEKIMEIADEMLDKVEELLEKLLEIAKKKGKLEEEIQEALHLARYRSINEAIHLLKELAKKYPEFKEELEETIEKIEELIREAGRKVAEILKEEKE
# B7: traf2_out_20_38_2033 (protein)
# chain: SEEEEEKRRLEEAIEVANEAYDKYSARVAAWKAAGKTVEEIAEEAKEEVRRLLTEAGLEEEAEILIEDIDRALSSPEAERLIVRILARAEALVYQKKVNE
# B8: traf2_out_11_104_646 (protein)
# chain: LTREQAREFNDFAMEANDKAKELLQEVADFLESRGHEEEAAKVRAELAHPGSGVSTFKNLLEELLPKLDEESRAVAEKAIKELEELQKKVSDKLNELEKK
# B9: traf2_out_20_3_2054 (protein)
# chain: EELLKELEEEEKKLRELIEEIEKLVDPETAEELREALERVEKARKEGLEEYLVALSELRRLLLRLAEEARAAGKEEVAALLEEAAEAAQRAMNIVMKIIE
# B10: traf2_out_18_117_1796 (protein)
# chain: SELEKLQEEFEKTLKEFEEELEEAQRVATKLIEKYPKQLPEEAMDAIVEFGEVKRRVQQLVQEAKAHPNDVEKQKKLVEELKKLLEEMKEIKKKLEEILK
# B11: traf2_out_11_155_685 (protein)
# chain: EEKQKINNELVDKISEIADKAKAEARAIAAATAAAHPEAAAALAATLEASAGFGLSSFLGRLAATFRALGLADAAAQVEALRAQAQKEMNAAVKEAEEKL
# B12: traf2_out_11_169_804 (protein)
# chain: EEAEKNREINDFALELNDEAVARLEEAALALAREAGLDPEEVRAIFEAHKGKSLSAVAAALIRHFRERGAEAAAEAVLALYEELKEEINKKMTEKIKELE
# B13: traf2_out_18_3_1946 (protein)
# chain: SEEERKKYSEKLDEVFDDTGAEILARARALVAEDPRFQPALDAIEAIAARGPRPATMANTLIDALRALGYEEEAAAVEEYYSEKAKEASELIKKYEEAIK
# B14: traf2_out_17_178_1710 (protein)
# chain: SKAEARATISAATDRMIDLAEAAAAELLAIAEAEGDLSPEELAELRRARRLGSARTTLALMRRAIPKLKSAERVQALLDRFEAEYAALAKEIAAALEKYE
# B15: traf2_out_17_178_1731 (protein)
# chain: SREEILKKISEKADELLDTNKEAMDELRKIAEKEGVLTPELREKLDAVHRNANLYALEEVFDEVIEKTKSKEEVEKLKEETSKKMRELNKEIQALVEELE
# B16: traf2_out_6_156_2382 (protein)
# chain: DIEKILEEAKKKIEELIKKLSKAPESKKIRYINEIAGTVYRALQKLRDLGASLEELKEFTEEIKKFVEEQLEKYGLDESTKNLILSSINAVGEVALREAA
# B17: traf2_out_20_3_2262 (protein)
# chain: DELRAKAEAALAEAEALLAELAPRLPAADAARLQELLDAAKAAFATDLRDALVYLSELRRLALALAEEARAAGDAALAAALEALADAVGRAANYVYKIIE
# B18: traf2_out_20_38_2004 (protein)
# chain: SEEEEEEKRLEKIIQAANDALDAWEARFAALKAEGKSVEEIAEIAKEEIRRLLTAAGLEEEAEELVAQVDLVLDSPDAERLIARILARAAALVTQKKLQE
# B19: traf2_out_20_38_2006 (protein)
# chain: SEEEEEEKRLQKIIDAANEELDRWEKEIEELRAEGKSVEEIAEIAKKRIREMLTAAGLEEEAEELIAQVDTVLDSPDAERAIARILARAAALVTQKKLQE
# B20: traf2_out_11_131_660 (protein)
# chain: MDAVATARSAAERVDALLALAETLSPEERHRLALHALDTIEAVAEYLTSHVSTMTKEEVKEAARILREARDRVLALDPRVAPEAAEVEEAIKKLLEAAEE
# B21: traf2_out_12_161_940 (protein)
# chain: SSEHFQELSDVANKAFDKAQEIVDRVAEVSPALRPTFLAVARSLTLPVEEARAILDAAIAAHEAELTPEQLAEVRALGDELLAIQKEAQEEIKKIQEKYR
# B22: traf2_out_3_89_2294 (protein)
# chain: SMEQEKKLEEMRKRMEAYLRGFERSARWVARQMVADGMSLDTIRGVLEAARTALLEVLRESAEEAGLSPEQIEELVEEARERLERIVEEVVEEARREREA
# B23: traf2_out_16_171_1431 (protein)
# chain: SAEEKEKALKEEIDKERDDIIERMETAVEVTPLISKETGLTVEQIAKGFRSTMDDRIEALKKKYEEAAKTASEEVKKYMKERLEEIEKAKEEALKKILEI
# B24: traf2_out_13_95_1115 (protein)
# chain: SKELAEKIMEISDKALDQANALLDALEAKIKASGKLAPEVAAALAAAKKSTISTAIHTLKELAKKYPEFKADFEATIAQLEQIRRDAGREVAKLIKEEKE
# B25: traf2_out_16_104_1404 (protein)
# chain: AEAKQAEFDAIIAELEAIADKLQKIANKLYKLYLKADPETKVKLSDALVKASEARRAALEAAERAREARETGGDLAEARAALAKAKEEAAKVEKEVKELE
# B26: traf2_out_17_162_1515 (protein)
# chain: SALEEELAKLEKELKKIEKELKELKEKLKDLDKMSKEELTDLLVEASEARRRALELAERLEELKPEIGEERAGKLIAEARKLAEELQKIANKIYKKLEEK
# B27: traf2_out_14_149_1232 (protein)
# chain: SAEQEKLRAAAEINAEIAAALDEVLALLDAGKVEEAKALLRATIAELRARGAAHGITVSGLFVLEEILALLDTDVEAAKAAAAAARARARNAAEAFREMA
# B28: traf2_out_20_3_2202 (protein)
# chain: EELEKKLEEELEKAEELLKKAKELADPETAKKLDELIKRLKESRELSYEDRLVELSEIRREVLLLAQQAKAEGNEELAKVLEEAAEAINRAKNLVYKIIE
# B29: traf2_out_13_95_1184 (protein)
# chain: SEETKKKINEIADDMLEKVEKILTELAEKVKDDPEVKKAVEEIKKTAVTKGIHTAIGELKELAKKYPEYKELINEAIEKIEEIRREAGKKVAEILKEEEE
# Target: T1, TRAF2, Q12933
# T1 chain: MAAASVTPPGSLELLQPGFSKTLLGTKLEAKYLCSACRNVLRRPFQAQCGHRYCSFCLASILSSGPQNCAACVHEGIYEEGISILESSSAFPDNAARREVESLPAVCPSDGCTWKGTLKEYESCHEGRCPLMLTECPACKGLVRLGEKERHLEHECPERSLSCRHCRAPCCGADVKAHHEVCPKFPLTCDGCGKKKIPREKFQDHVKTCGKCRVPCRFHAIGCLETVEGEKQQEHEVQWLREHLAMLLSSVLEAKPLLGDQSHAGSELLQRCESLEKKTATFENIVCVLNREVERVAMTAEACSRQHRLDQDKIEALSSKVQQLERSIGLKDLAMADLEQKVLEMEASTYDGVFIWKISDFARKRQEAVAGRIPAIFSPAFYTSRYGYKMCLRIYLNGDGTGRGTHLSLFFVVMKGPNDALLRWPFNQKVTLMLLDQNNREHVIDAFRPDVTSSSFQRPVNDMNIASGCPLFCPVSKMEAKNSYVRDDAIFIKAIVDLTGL
# Assay: median log2 fold change of GCK-ALFA target abundance (FLAG IP / Myc IP barcode read proportion) (log2 ratio); each designed protein is fused to an ALFA-tag nanobody in HEK293 cells to bring the named protein to FLAG-tagged glucokinase (GCK); Myc marks an untargeted standard; higher = target protein stabilised (more abundant)
# Settings: target protein: 3xFLAG-MCP-GCK-ALFA reporter; HEK293 landing pad (RPLP)
# Procedure: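 LABEL-seq trans screen in HEK293 landing-pad cells. Each de novo designed 100-aa effector handle, binding the indicated effector (E3 ligase, DUB or autophagy protein), is fused to a constant NbALFA target handle and induced with 2 ug/mL doxycycline. A FLAG-MCP-GCK-ALFA target and a Myc-MCP standard reporter were transfected, and after 48 h circRNA barcodes were recovered by anti-FLAG and anti-Myc IP and sequenced. The value is the median across barcodes (at least 3 per design) of log2(FLAG/Myc read-proportion ratio), with the two transfection replicates pooled. Negative values mean degradation and positive values mean stabilisation of the target.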
row,Binder,median log2 fold change
1,B1,-0.0311
2,B2,-0.025
3,B3,0.0329
4,B4,-0.841
5,B5,-0.417
6,B6,-0.553
7,B7,-0.971
8,B8,0.185
9,B9,0.588
10,B10,0.186
11,B11,0.177
12,B12,0.243
13,B13,0.267
14,B14,-0.136
15,B15,0.639
16,B16,0.0808
17,B17,0.219
18,B18,-1.04
19,B19,-0.29
20,B20,0.0927
21,B21,-1.56
22,B22,-0.433
23,B23,0.175
24,B24,-0.178
25,B25,0.341
26,B26,0.222
27,B27,0.339
28,B28,-0.0195
29,B29,-0.726
